One test relates to Klebsiella pneumoniae. As to conditions: Concentration 32 ug.mL-1; ASSAY_TEST Inhibition of Bacterial Growth; detection method Absorption (OD600); MEDIA CAMHB; plate type 384well; NBS; CORNING #3640; time 18 hr.
Another test concerns Candida albicans. Conditions: 32 ug/mL.
The test system of another test is Cryptococcus neoformans. As to conditions: Concentration 32 ug.mL-1; ASSAY_TEST Inhibition of Fungal Growth; detection method Resazurin; Absorption (OD600-OD570); plate type 384well; NBS; CORNING #3640. In general terms: Resazurin is reduced to fluorescent resorufin, in cell work by metabolically active cells.

Entries with a potency or affinity are not part of this list.

One may read the Inhibition as the relative decrease from the control value, in per cent.

As for `N#Cc1cc(C#N)c(NCCCCC2CCN(Cc3ccccc3)CC2)nc1N`, the Inhibition is 18.34% in the test on Klebsiella pneumoniae, 1.01% in the test on Candida albicans and -105.28% with Cryptococcus neoformans.

For the molecule `Cn1c(CNNC(=O)c2ccco2)cc2ccccc21`, the figures for the Inhibition in the test with Klebsiella pneumoniae, in the test with Candida albicans and in the test on Cryptococcus neoformans were -22.42%, 1.4% and -3.17%, respectively.

With `C#CCN(C)c1nc(NCC2CCN(Cc3ccccc3)CC2)c(C#N)c(-c2ccccc2)c1C#N.Cl`, the Inhibition in the test on Klebsiella pneumoniae was 9.81%; in the test with Candida albicans, -0.67%; in the test with Cryptococcus neoformans, 16.69%.

Turning to `Br.C#CCNCc1ccccc1`, the Inhibition in the test with Klebsiella pneumoniae was 12.8%; in the test with Candida albicans, -0.33%; in the test with Cryptococcus neoformans it was -4.9%.

Consider `Cc1nn(-c2ccccc2)c2ncn3nc(-c4ccccc4)nc3c12`, for which the Inhibition in the test on Klebsiella pneumoniae was 14.39%; with Candida albicans, 1.63%; in the test on Cryptococcus neoformans, -1.31%.

With `Nc1c2c(nc3ccc([N+](=O)[O-])cc13)CCCC2`, the Inhibition with Klebsiella pneumoniae was 16.59%; with Candida albicans, 2.09%; with Cryptococcus neoformans it was -74.97%.

For `N#Cc1c(-c2ccccc2)c2c(ccc3ccccc32)oc1=O`, the Inhibition in the test with Klebsiella pneumoniae was 13.16%; in the test with Candida albicans it was 0.36%; in the test on Cryptococcus neoformans, -9.44%.

Regarding `O=C(Cc1c[nH]c2ccccc12)N/N=C/c1ccco1`, the Inhibition in the test with Klebsiella pneumoniae is 10.08%; in the test on Candida albicans it was -1.03%; in the test on Cryptococcus neoformans, -6.47%.

Regarding `O=C(N/N=C/c1c[nH]c2ccccc12)c1cc2ccccc2[nH]1`, the Inhibition with Klebsiella pneumoniae is 11.64%; in the test with Candida albicans, 0.51%; with Cryptococcus neoformans it was -6.47%.

With `CN(C)c1nc(Cl)c(C#N)c(-c2ccccc2)c1C#N`, the figures for the Inhibition in the test with Klebsiella pneumoniae, in the test on Candida albicans and in the test on Cryptococcus neoformans were 5.58%, 3.09% and -9.38%, respectively.

For `CCOC(=O)/C(C#N)=C\c1ccc(C)cc1`, the results for the Inhibition in the test on Klebsiella pneumoniae, in the test with Candida albicans and in the test on Cryptococcus neoformans were 18.72%, 1.42% and -4.89%, respectively.

Take `CC1CN(C)c2c(C#N)c(-c3ccccc3)c(C#N)c(=N)n21` (configuration not stated): the Inhibition in the test with Klebsiella pneumoniae was 18.9%; in the test on Candida albicans, 1.63%; in the test on Cryptococcus neoformans it was -66.3%.

On to `C#CCN(C)c1nc(NCCCCC2CCN(Cc3ccccc3)CC2)c(C#N)cc1C#N`, for which the Inhibition is 0.44% in the test with Klebsiella pneumoniae, 3.03% in the test with Candida albicans and -41.21% in the test with Cryptococcus neoformans.

As for `Cc1ccc2nc(Cl)c(/C=N/C(C)(C)C)cc2c1`, the Inhibition in the test on Klebsiella pneumoniae was 7.37%; with Candida albicans, 7.21%; in the test on Cryptococcus neoformans it was -0.47%.

For the molecule `CSC1=NC2(CC2c2ccccc2)C(=O)N1C` (configuration not stated), the Inhibition with Klebsiella pneumoniae was -3.2%; in the test with Candida albicans, 0.11%; in the test with Cryptococcus neoformans, -5.95%.

Consider `N#Cc1c(N)nc(O)c(C#N)c1-c1ccccc1`, for which the Inhibition was -0.05% with Klebsiella pneumoniae, 5.45% with Candida albicans and -42.69% in the test with Cryptococcus neoformans.

Regarding `N#CC1(Br)C(=NBr)Oc2c(ccc3ccccc23)C1c1cccc([N+](=O)[O-])c1` (configuration not stated), the results for the Inhibition in the test with Klebsiella pneumoniae, in the test with Candida albicans and in the test on Cryptococcus neoformans were 24.92%, 10.2% and -69.53%, respectively.

Take `CC1=C(C(=O)O[C@@H]2C[C@@]3(C)CC[C@H]2C3(C)C)C(c2ccccc2)C(C#N)=C(N)O1` (some centres not stated): the results for the Inhibition in the test on Klebsiella pneumoniae, in the test with Candida albicans and in the test on Cryptococcus neoformans were -1.66%, 15.2% and -2.45%, respectively.

As for `CCOC(=O)/C(=C\c1ccccc1)C(=O)c1ccccc1`, the values for the Inhibition with Klebsiella pneumoniae, with Candida albicans and in the test with Cryptococcus neoformans were -3.55%, 3.73% and -2.93%, respectively.

For the molecule `N#CC1(Br)C(=NBr)Oc2c(ccc3ccccc23)C1c1ccccc1[N+](=O)[O-]` (configuration not stated), the figures for the Inhibition in the test with Klebsiella pneumoniae, in the test with Candida albicans and in the test with Cryptococcus neoformans were 24.4%, 25% and -80.63%, respectively.

With `ClCCC1CCN(Cc2ccccc2)CC1`, the Inhibition was 14.5% in the test with Klebsiella pneumoniae, 6.52% in the test on Candida albicans and -7.64% with Cryptococcus neoformans.

`COc1ccc(/C=C2/N=C(c3ccccc3)OC2=O)cc1OC`: the figures for the Inhibition in the test on Klebsiella pneumoniae, in the test on Candida albicans and in the test on Cryptococcus neoformans were -24.56%, -0.31% and -8.84%, respectively.

As to `CCOC(=O)c1c(C)[nH]c2ccc(OC)cc12`, the Inhibition in the test with Klebsiella pneumoniae is 6.33%; in the test on Candida albicans, 1.53%; in the test on Cryptococcus neoformans it was -2.15%.

Take `C#CCN(C)c1nc(Sc2ccccc2)c(C#N)c(-c2ccccc2)c1C#N`: the Inhibition with Klebsiella pneumoniae was 17.28%; in the test on Candida albicans, 1.53%; in the test on Cryptococcus neoformans, -1.7%.

With `O=C1NC(=O)C(=Cc2ccccc2)N1`, the Inhibition with Klebsiella pneumoniae was 12.73%; with Candida albicans it was -0.05%; in the test on Cryptococcus neoformans, -1.42%.

Regarding `CCOc1nc2nc(CCc3ccccc3)ccc2c(-c2ccccc2)c1C#N`, the Inhibition is 1.47% with Klebsiella pneumoniae, 7.93% in the test with Candida albicans and -42.89% in the test with Cryptococcus neoformans.

As to `COc1ccccc1C1c2c(ccc3ccccc23)OC(=N)C1(Br)C#N` (configuration not stated), the Inhibition was 13.77% in the test with Klebsiella pneumoniae, 5.01% in the test on Candida albicans and -63.67% with Cryptococcus neoformans.

Turning to `NOC(=O)C1CCN(Cc2ccccc2)CC1`, the results for the Inhibition in the test on Klebsiella pneumoniae, with Candida albicans and in the test on Cryptococcus neoformans were 4.34%, 1.62% and -5.93%, respectively.

Take `NNC(=O)Cc1c[nH]c2ccccc12`: the Inhibition in the test with Klebsiella pneumoniae is 17.86%; in the test on Candida albicans it was 3.51%; in the test on Cryptococcus neoformans, -6.14%.

Consider `N#CC1(Br)C(=NBr)Oc2ccc3ccccc3c2C1c1ccccc1[N+](=O)[O-]` (configuration not stated), for which the Inhibition was 5.57% with Klebsiella pneumoniae, 4.94% in the test on Candida albicans and -80.32% with Cryptococcus neoformans.

As for `Cc1ccc(C(O)SNNc2ncnc3c2cnn3-c2ccccc2)cc1` (configuration not stated), the figures for the Inhibition in the test on Klebsiella pneumoniae, in the test on Candida albicans and in the test on Cryptococcus neoformans were 7.03%, 2.59% and -4.5%, respectively.

In the case of `C#CCN(C)c1nc(Cl)c(C#N)c(-c2ccccc2)c1C#N`, the Inhibition with Klebsiella pneumoniae was 7.31%; in the test with Candida albicans, 11.2%; with Cryptococcus neoformans it was -24.12%.

Take `Nc1c2c(nc3c1C(c1ccc(O)cc1)c1c(ccc4ccccc14)O3)CCCC2` (configuration not stated): the Inhibition with Klebsiella pneumoniae was 8.92%; with Candida albicans it was 2.15%; in the test on Cryptococcus neoformans, -0.6%.

As to `C#CCN(C)c1nc(NC2CCN(Cc3ccccc3)CC2)c(C#N)c(-c2ccccc2)c1C#N`, the Inhibition with Klebsiella pneumoniae was -4.36%; with Candida albicans, 3.34%; in the test on Cryptococcus neoformans it was -29.11%.

For the origin of these results see ChEMBL document CHEMBL4513135, “CO-ADD screening of IQOG CSIS (Spain) compounds”.
